Results on 10 compounds are retold here after paper PMC5540273 (PLoS ONE, 2017).

SMILES strings stand for the structures.

What all share (conditions): concentration: 1 μM, replicates: in singlicate; n = 1
Assay [1] has as its system T1, VEGFR2.
T1 construct: gene KDR

Assay [2] relates to T2, VPS34.
T2 construct: gene PIK3C3

The subject of assay [3] is VRK2.
The test system of assay [4] is WEE1.
The subject of assay [5] is WEE2.
Assay [6] has as its system WNK1.
The test system of assay [7] is WNK2.
In assay [8] the test system is WNK3.
For assay [9], the system named is WNK4.
Assay [10] has as its system T3, YANK1.
T3 construct: gene STK32A

Assay [11] deals with T4, YANK2.
T4 construct: gene STK32B

The test system of assay [12] is T5, YANK3.
T5 construct: gene STK32C

For assay [13], the system named is T6, YES.
T6 construct: gene YES1

Assay [14] deals with T7, YSK1.
T7 construct: gene STK25

Assay [15] has as its system T8, YSK4.
T8 construct: gene MAP3K19

For assay [16], the system named is ZAK.
Assay [17] concerns ZAP70.
The subject of assay [18] is T9, p38-alpha.
T9 construct: gene MAPK14

Assay [19] has as its system T10, p38-beta.
T10 construct: gene MAPK11

The test system of assay [20] is p38-delta.
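Further: KINOMEscan kinase panel screen.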

Turning to `Cc1nccc(-c2c(-c3ccc(F)cc3)ncn2CCCN2CCOCC2)n1.Cl` [SB-282975], the “%Inh” value is recorded as 0% in [1]; 0% in [2]; 0% in assay [3]; 9% in assay [4]; 16% in [5]; 12% in [6]. Also, the “%Inh” value in assay [7] is listed as 6%; in [8] it was 2%; in assay [9] it was 0%; in assay [10] it was 0%; in [11], 0%; in assay [12], 5%. Moreover, the “%Inh” value is listed as 18% in assay [13]; 0% in [14]; 22% in assay [15]; 28% in assay [16]; 25% in assay [17]; 61% in [18]. For the same compound, the entries for the “%Inh” value in [19] and in [20] were 26% and 0%, respectively.

`Cc1ccc(NC(=O)Nc2ccc(Cl)c(C(F)(F)F)c2)cc1-c1ccc(C(=O)Nc2ccncc2)cc1` [GSK1398470]: the “%Inh” value in assay [1] came out at 0%; in [2], 0%; in assay [3], 8%; in assay [4] it was 3%; in assay [5] it was 10%; in assay [6] it was 0%. The “%Inh” value in [7] is 8%; in [8], 0%; in assay [9] it was 0%; in [10], 60%; in [11], 0%; in assay [12] it was 10%. The “%Inh” value in assay [13] worked out at 7%; in [14] it was 0%; in assay [15], 72%; in assay [16] it was 59%; in [17] it was 0%; in [18], 95.9%. For the same compound, the results for the “%Inh” value in [19] and in [20] were 96.2% and 0%, respectively.

With `CN1c2ccc(-c3ccc(C(N)=O)cc3)cc2-c2[nH]ncc2S1(=O)=O`, the “%Inh” value in [1] was determined as 21%; in [2], 0%; in assay [3] it was 3%; in [4], 14%; in assay [5], 0%; in assay [6], 6%. In addition, the “%Inh” value came to 0% in assay [7]; 4% in [8]; 0% in [9]; 0% in assay [10]; 0% in [11]; 0% in assay [12]. Moreover, the “%Inh” value amounted to 0% in [13]; 0% in [14]; 0% in [15]; 5% in assay [16]; 5% in assay [17]; 0% in [18]. Further, the “%Inh” value in assay [19] is listed as 4%; in [20], 38%.

For `Nc1cccc(-c2ccc3c(N)n[nH]c3c2)n1` [GSK2192730], the “%Inh” value is 19% in assay [1]; 1% in assay [2]; 0% in assay [3]; 0% in [4]; 0% in assay [5]; 23% in assay [6]. The “%Inh” value is on record as 0% in assay [7]; 0% in [8]; 0% in assay [9]; 5% in assay [10]; 0% in assay [11]; 0% in assay [12]. Further, the “%Inh” value is reported as 0% in [13]; 26% in [14]; 83% in assay [15]; 10% in [16]; 3% in [17]; 8% in [18]. In addition, the figures for the “%Inh” value in [19] and in assay [20] were 0% and 22%, respectively.

Turning to `O=c1cc(N2CCOCC2)nc2n(Cc3cccc(Cl)c3Cl)c3ccccc3n12` [GSK2299009], the “%Inh” value in [1] turned out to be 7%; in assay [2] it was 96.7%; in assay [3] it was 0%; in [4], 28%; in assay [5], 17%; in assay [6], 6%. The “%Inh” value was 42% in assay [7]; 5% in assay [8]; 0% in assay [9]; 22% in [10]; 0% in assay [11]; 29% in assay [12]. For the same compound, the “%Inh” value in [13] worked out at 17%; in assay [14], 21%; in assay [15] it was 3%; in assay [16], 5%; in assay [17], 0%; in assay [18] it was 12%. Besides, the “%Inh” value in assay [19] was 1%; in assay [20], 16%.

`CC(C)c1cc(-c2ccc3c(N)n[nH]c3c2)nc(N)n1` [GSK2250882]: the “%Inh” value is on record as 0% in assay [1]; 9% in [2]; 4% in assay [3]; 11% in assay [4]; 6% in assay [5]; 0% in assay [6]. Further, the “%Inh” value worked out at 0% in assay [7]; 3% in assay [8]; 0% in [9]; 20% in [10]; 0% in [11]; 19% in assay [12]. The “%Inh” value in [13] was 16%; in [14], 14%; in assay [15] it was 33%; in assay [16], 11%; in assay [17] it was 0%; in [18], 9%. In addition, the “%Inh” value in assay [19] was determined as 0%; in [20], 18%.

`CC[C@@H]1CO[C@H](C(=O)Nc2ccccc2)CN1c1cc(-c2ccc3c(N)n[nH]c3c2)nc(NC)n1` [GSK2376236]: the “%Inh” value in assay [1] is on record as 8%; in [2], 12%; in [3], 0%; in assay [4], 2%; in assay [5], 0%; in assay [6], 4%. The “%Inh” value in assay [7] was 10%; in [8], 5%; in assay [9], 0%; in [10] it was 41%; in assay [11], 77%; in [12] it was 0%. For the same compound, the “%Inh” value in [13] came to 0%; in assay [14], 6%; in assay [15] it was 1%; in assay [16], 0%; in [17], 0%; in assay [18], 8%. Further, the “%Inh” value in [19] was determined as 0%; in assay [20], 26%.

On to `CCn1c(-c2ccccc2)nc2cnccc21` [SB-733416], for which the “%Inh” value in [1] was determined as 0%; in [2], 0%; in assay [3], 34%; in assay [4], 8%; in assay [5] it was 2%; in assay [6], 17%. The “%Inh” value in [7] came to 0%; in [8], 26%; in [9], 19%; in [10] it was 0%; in assay [11], 0%; in assay [12], 32%. Moreover, the “%Inh” value in [13] was 4%; in assay [14], 0%; in assay [15] it was 0%; in assay [16], 7%; in assay [17] it was 0%; in assay [18] it was 0%. Besides, the results for the “%Inh” value in [19] and in [20] were 0% and 56%, respectively.

Take `COc1ccc(Nc2nccc(N3CCC(NC(=O)c4cc5ccccc5s4)C3)n2)cc1` (centres unmarked) [GSK1379738]: the “%Inh” value in assay [1] is listed as 0%; in assay [2] it was 0%; in assay [3] it was 0%; in assay [4], 10%; in [5] it was 0%; in [6], 14%. Moreover, the “%Inh” value in [7] is 11%; in assay [8], 34%; in assay [9], 24%; in assay [10], 0%; in assay [11], 6%; in assay [12], 0%. The “%Inh” value is reported as 17% in [13]; 7% in assay [14]; 47% in assay [15]; 60% in assay [16]; 0% in [17]; 20% in assay [18]. The “%Inh” value in [19] was 0%; in assay [20], 42%.

As to `Fc1ccc(-c2nc3n(c2-c2ccncc2)CCS3)cc1` [GI98581], the “%Inh” value in assay [1] is given as 0%; in assay [2], 21%; in assay [3], 0%; in [4], 3%; in assay [5], 7%; in assay [6], 0%. In addition, the “%Inh” value in assay [7] was found to be 7%; in assay [8] it was 13%; in assay [9], 2%; in assay [10], 13%; in assay [11] it was 5%; in assay [12], 21%. In addition, the “%Inh” value in [13] stood at 0%; in assay [14], 0%; in [15], 5%; in assay [16] it was 4%; in assay [17] it was 0%; in assay [18] it was 98.4%. The “%Inh” value in assay [19] and in assay [20] was 14% each time.
